# Measured potencies and affinities stand elsewhere. Activity calls are given as the source filed them.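 Rule for the calls: active = fitted EC50, the concentration giving half the signal drop, under 100 µM; inactive = the rest.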
# Molecular target: ATP-binding cassette sub-family B member 6 (Homo sapiens) (UniProt Q9NP58)
# Test: concentration-dependent ABCB6 porphyrin transport blockade – K562-ABCB6 cells, flow cytometry, cherry pick 1, dose response (AID 623955)
# Settings: K562-ABCB6 porphyrin fluorescence, 1 h; series mostly up to 100 µM
# ATP-binding cassette sub-family B member 6 (Homo sapiens), sequence (Q9NP58 whole entry, looked up): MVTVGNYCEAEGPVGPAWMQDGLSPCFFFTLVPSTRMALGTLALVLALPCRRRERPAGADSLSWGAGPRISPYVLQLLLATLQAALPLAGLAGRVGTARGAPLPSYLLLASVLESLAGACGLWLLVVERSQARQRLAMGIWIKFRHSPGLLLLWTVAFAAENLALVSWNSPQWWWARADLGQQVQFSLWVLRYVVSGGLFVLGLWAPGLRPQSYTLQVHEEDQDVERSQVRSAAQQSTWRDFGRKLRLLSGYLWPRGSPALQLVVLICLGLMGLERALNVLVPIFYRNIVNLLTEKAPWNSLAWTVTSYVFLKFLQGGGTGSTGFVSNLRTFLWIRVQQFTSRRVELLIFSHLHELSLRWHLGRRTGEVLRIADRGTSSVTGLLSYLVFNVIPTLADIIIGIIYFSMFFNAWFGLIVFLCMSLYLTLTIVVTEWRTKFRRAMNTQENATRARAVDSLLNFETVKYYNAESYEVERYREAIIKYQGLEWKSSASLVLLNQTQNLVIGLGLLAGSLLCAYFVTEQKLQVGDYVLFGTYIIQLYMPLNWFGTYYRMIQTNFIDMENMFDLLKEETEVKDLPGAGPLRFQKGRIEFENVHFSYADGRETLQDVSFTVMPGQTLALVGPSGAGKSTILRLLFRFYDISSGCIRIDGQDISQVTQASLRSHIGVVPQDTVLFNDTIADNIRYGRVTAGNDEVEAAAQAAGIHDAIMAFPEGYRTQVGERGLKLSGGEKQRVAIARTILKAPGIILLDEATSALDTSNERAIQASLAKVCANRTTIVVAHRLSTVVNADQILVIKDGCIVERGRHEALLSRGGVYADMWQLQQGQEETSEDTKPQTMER
row,Structure (SMILES),outcome
1,COCCNC(=O)CCc1nnc2ccc(N3CCC(C)CC3)nn12,inactive
2,CCOC(=O)C(C)NC(=O)CCc1nnc2ccc(N3CCC(C)CC3)nn12 (centres undefined),inactive
3,CC1CCN(c2ccc3nnc(CCC(=O)NCCCOC(C)C)n3n2)CC1,inactive
4,CCN1CCN(C(=O)CCc2nnc3ccc(N4CCC5(CC4)OCCO5)nn23)CC1,inactive
5,CC1CC(C)CN(C(=O)CCc2nnc3ccc(N4CCCCC4)nn23)C1 (centres undefined),inactive
6,CCOC(=O)CNC(=O)CCc1nnc2ccc(N3CCC(C)CC3)nn12,inactive
7,CCCNC(=O)CCc1nnc2ccc(N3CCC(C)CC3)nn12,inactive
8,CC1CCN(c2ccc3nnc(CCC(=O)N4CCCCC4)n3n2)CC1,inactive
9,CCOC(=O)C(C)NC(=O)CCc1nnc2ccc(N3CCCCC3)nn12 (centres undefined),inactive
10,CCC(C)NC(=O)CCc1nnc2ccc(N3CCC(C)CC3)nn12 (centres undefined),inactive
11,CCN(CC)CCNC(=O)CCc1nnc2ccc(N3CCC(C)CC3)nn12,inactive
12,O=C(CN1CCCCC1)Nc1cccc(Br)c1,inactive
13,CC(C)CCNC(=O)CCc1nnc2ccc(N3CCC(C)CC3)nn12,inactive
14,CCc1ccc(CNC(=O)C2Cc3cc(S(=O)(=O)N4CCCC4)ccc3N2C(C)=O)cc1 (centres undefined),inactive
15,CN1CCN(C(=O)CCc2nnc3ccc(N4CCC5(CC4)OCCO5)nn23)CC1,inactive
16,O=C(CCc1nnc2ccc(N3CCC4(CC3)OCCO4)nn12)N1CCCCC1,inactive
17,CC1CCN(c2ccc3nnc(CCC(=O)NC(C)C)n3n2)CC1,inactive
18,CCOC(=O)C1CCN(C(=O)CCc2nnc3ccc(N4CCN(C)CC4)nn23)CC1,inactive
19,COCCCNC(=O)CCc1nnc2ccc(N3CCC(C)CC3)nn12,inactive
20,CC1CCN(C(=O)CCc2nnc3ccc(N4CCC5(CC4)OCCO5)nn23)CC1,inactive
21,CCOCCCNC(=O)CCc1nnc2ccc(N3CCCCC3)nn12,inactive
22,COC(=O)C(NC(=O)CCc1nnc2ccc(N3CCC(C)CC3)nn12)C(C)C (centres undefined),inactive
23,CCOC(=O)N1CCN(CC(=O)Nc2ccc(C)cc2)CC1,inactive
24,COC(=O)C(NC(=O)CCc1nnc2ccc(N3CCCCC3)nn12)C(C)C (centres undefined),inactive

# Reference: PubChem BioAssay AID623955 (NMMLSC, 2012)
